Laboratory results: the supplement of paper PMC6555819

tested on: PPARg:RXRa (NR concentration 180 nM, RXRa partner concentration 90 nM); experiment: PBM binding z-score (relative to random genomic background probes); higher = stronger binding; sequences stand for … in GC…GCGATTGACAGCGTAGAATGAAGG
Procedure, shortened: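 Custom Agilent 4×180K protein-binding microarrays carried double-stranded probes. Their 34-nt variable regions held direct-repeat seeds, single-nucleotide variants, half-site ablations and random human genomic background sequences. Arrays were incubated 1 h with ligand-free nuclear receptor dimers in PBS pH 7.4, 2% milk, 0.02% Triton X-100, 1 mM DTT, 0.2 mg/mL BSA and 0.4 mg/ml salmon testes DNA. Antibodies against each partner (one per run) detected binding, and scanned fluorescence was regression-normalized. Binding z-scores use random background probes as reference.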

Sequence	PBM binding z-score
TCATATAGGTAAACAGGTGAAACTCCGTAAGTTA	2.96
TCTAGCAAGCCAGAGGGTCACTCAAGAGGTACGG	0.737
ACAGACCGGTGAGTGAAGGTAACTCAGCTGGACG	0.147
CCGACTGGGGCAAGATTACCATAACGCACAGCCA	1.17
GGAACGAGGGCAAAGTCGATAGCATCTGTCGACG	1.97
ACTATCAGTTGAGACGAGGGCAACCGATAGGTTG	0.645
AATACACGGTCACTAGGCCAGAGTAGGTACGAAT	2.67
TCTCGGAGGACACGAGAGGTCAGAGCTCGACATC	0.952
ACAGACAGGTGATGAACGTAACTCAGGCTATCAT	0.922
ATACCAAGGTGATCGTGAGGTCGTTGTTACTAAC	0.364
GCTACCAGGCCATTTGGGTCACTCAATGACGGGC	0.923
TCGAGTCGGTTACCAATGGGGCATTCAGCTTTCT	-0.641
TATCGGAGGACACGAAGGTCAGAGCTTTCCAGAG	0.951
ATCGAAAGGTCGTTAGGTGAGTATACAGAAAGGC	2.59
AGTCAAAGTTCATCTAGGTAACGTACGATATGCT	6.7
ACAGACAGGTGATTAAGGTAACTCAGGCTATCAT	0.468
AGTCAAAGTTCACTAGGTAACGTATGATTCAGCT	7.19
TCTAATAGTTGAAGGGCAACCGACGAGTCCGTTT	0.216
GCTAGCAGGCCTTTTGGGTCACTCAATGACGGGC	0.209
GCTTACGGGTCAAAGGTTATATCATGAATAGAAT	11.4
TCTAGTTGCTCACGGAGGTCACACACGACGGGTA	1.55
CTCGAAAGATCGTGCTCAGGTGAGTATACCAAAC	-0.161
